# Pf growth 48h: inhibits P. falciparum growth in the first generation, 48 h | P. falciparum luciferase growth in erythrocytes, 48 h | Potency, µM (highest dose often 28.7 µM), hits mostly inhibitors | actives 5.9% (n = 310,000) | AID 504832
#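 Luciferase-expressing P. falciparum in infected erythrocytes (2% hematocrit, 0.1% parasitemia final) in RPMI 1640/0.5% Albumax were exposed to compound for 48 hours at 37 C, 5% CO2; growth read as luminescence.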
# Pf growth 96h: P. falciparum growth inhibition at 96 hours. P. falciparum luciferase reporter growth, 96 h. Potency, µM (top dose mostly 28.7 µM), actives largely listed as inhibitors. actives 6.9% (n = 320,000)
#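 Delayed-death screen, second-generation endpoint: infected erythrocytes, 2% hematocrit, 0.05% parasitemia final; 96 hours at 37 C, 5% CO2; luciferase detection reagent; luminescence decrease equals reduced growth.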
# NS1 function inh: blocks influenza NS1 protein function. Potency, µM (top dose mostly 46.1 µM). actives 0.4% (n = 270,000). AID 2326; calls by dose curve; note: actives are rising curves; nearly all actives have a fitted effect of over 50% in size
#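 Recovery from NS1-induced slow growth read by OD600 in budding yeast switched to galactose assay medium (pH 6.0, -URA) at 1:100 dilution. Compound 23 nl per well; the matching strain lacking NS1 serves as control.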
# Shiga inhibitor: Shiga toxin inhibition; inhibition, % at 38.7 µM; AID 2315; actives 9.2% (n = 290,000); Vero cells, Shiga toxin protein synthesis inhibition reporter; in the data active = inhibition mostly above about 28%, no sharp cut-off; inactive = mostly below about 43%
# Sm TGR block: blocks Schistosoma mansoni thioredoxin glutathione reductase; actives 3% (n = 360,000); purified TGR, DTNB reduction, TNB absorbance 405 nm; AID 485364; Q962Y6; Potency, µM (doses to about 114 µM), actives largely listed as inhibitors; note: nearly all actives have a fitted effect of over 60% in size
#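 TGR 20 nM + NADPH 100 uM (dispensed conc.), cpd preinc 15 min RT; start with NADPH (500 uM addition) then DTNB (15 mM addition). Kinetic TNB absorbance, 405 nm filter. Four-parameter Hill fit across titration.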
# CHX counter: counter-screen for Shiga toxin inhibitors: cycloheximide protein synthesis inhibition | cell reporter, cycloheximide protein synthesis inhibition counterscreen | max response, % | actives 12% (n = 300,000) | AID 2314; in the data active = max response mostly above about 13%, no sharp cut-off; inactive = mostly below about 14%; note: read at 38.3 µM for the half of the compounds with a filed dose
# A number is an active result; - = inactive; ? = inconclusive; . = no result given; [ ] = remark or other dose. Hits are enriched below; roughly 21% of the tested compounds scored in any of these assays. Unless noted, calls come from the whole dose curve; as a rule, active = well fitted curve in the direction sought with a large enough effect; inconclusive = small, poorly fitted or top-dose-only effect, or another doubt; inactive = no such curve, though single readings can be large; an effect the other way counts as inactive or inconclusive.
SMILES,Pf growth 48h,Pf growth 96h,NS1 function inh,Shiga inhibitor,Sm TGR block,CHX counter
COc1ccc(-c2c(-c3cc(OC)cc(OC)c3)n(C)c3ccc(-c4cc(F)cc(OC)c4)cc23)cc1,-,?,.,.,-,.
Cc1cc(NC(=O)CN2C(=O)/C(=C/c3ccccc3F)SC2=S)no1,-,-,-,-,-,-
COc1ccc(S(=O)(=O)N2CCOC2CNC(=O)C(=O)NCC(C)C)cc1OC (stereo not drawn),-,?,-,-,-,-
CCOc1ccc(OCC)c(NC(=O)C2C3C=CC(O3)C2C(=O)NCc2ccco2)c1 (stereo not drawn),-,-,-,-,50.1µM,-
O=C(CNC(=O)N1CC(=O)Nc2ccccc21)NCCc1cccc(F)c1,-,-,-,-,-,-
CCCCN(CC)CCCNC(=O)c1cn(C)c2ccc(S(=O)(=O)N(C)C3CCCCC3)cc2c1=O,?,15µM,-,-,-,-
O=c1[nH]c(-[n+]2ccc3ccccc3c2)c(/C=N/N=C(\[O-])c2ccccc2)s1,-,-,-,-,-,17
Cc1ccc(-n2nnnc2SCC(=O)c2cc(C)n(CC3CCCO3)c2C)cc1 (stereo not drawn),?,1.47µM,-,-,-,-
Cc1cc(=O)oc2c3c(cc(OCC(=O)NC4CC4)c12)OC(C)(C)CC3,?,15µM,-,-,-,-
COc1ccc(CCNC(=O)CC(NS(=O)(=O)c2ccc(NC(C)=O)cc2)C(C)C)cc1OC (stereo not drawn),-,?,-,-,-,-
CN(C(=S)Nc1ccc(Oc2ccccc2)cc1)C1CCCCC1,-,-,-,-,-,22
Cc1ccc(SCC(=O)NCCC2=CCCCC2)cc1,-,?,-,38,-,38
COc1ccc(NC(=O)CC2(CC(=O)N3CCOCC3)CCCC2)cc1Cl,?,?,.,.,-,.
COc1ccc(C)cc1NC(=O)c1c(C(=O)Nc2cccc(C)c2C)sc2nc(C)cc(=O)n12,.,.,.,.,-,.
CCOC(=O)C1=C(C)NC(=O)NC1c1cn(-c2ccccc2)nc1-c1cccs1 (stereo not drawn),?,?,-,-,-,-
CCN(CC)S(=O)(=O)c1cccc(-c2nnc(SCC(=O)c3cc(C)n(C4CC4)c3C)o2)c1,-,.,-,-,-,-
C/C(=N/Nc1ccc(C(=O)O)cc1)c1ccc(O)c(O)c1O,-,?,-,84,-,51
Cc1ccc(NC(=O)CCC(=O)N2CCN(S(=O)(=O)c3ccc(C)cc3)CC2)cc1,?,?,.,.,-,.
Cc1nnc(SCC(=O)Nc2ccc3c(c2)OCCO3)n1CC1CCCO1 (stereo not drawn),-,-,-,30,-,7.4
Cc1nn(-c2ccccc2)c(N)c1-c1ccccc1,-,-,.,64,-,38
CC(/C=N/NC(=O)Cc1cccn1C)=C\c1ccco1,-,-,-,-,25µM,-
CC(Oc1ccccc1)C(=O)Nc1cc(Cl)ccc1-n1cncn1 (stereo not drawn),3.7µM,2.33µM,.,.,-,.
CCOP(=O)(OCC)/C(C#N)=C/c1c[nH]c2ccccc12,?,?,-,-,-,-
CCOc1cc(S(=O)(=O)N2CCN(C(=O)c3ccco3)CC2)ccc1F,?,-,-,-,-,-
O=c1oc2c(CN3CCOCC3)c(O)c(Cl)cc2c2c1CCC2,1µM,-,-,-,-,-
SMILES,Pf growth 48h,Pf growth 96h,NS1 function inh,Shiga inhibitor,Sm TGR block,CHX counter
CCCN(CCC)C(=O)Cn1c(=O)n(-c2ccc(Cl)cc2)c(=O)c2c3c(sc21)CCCC3,.,.,.,.,-,.
C=CCNC(=O)CN1CCC(NC(=O)c2ccco2)CC1,-,?,-,-,.,-
CCCc1cc(=O)n2[nH]c(NCc3c(F)cccc3Cl)nc2n1,-,11.7µM,-,-,-,-
CN(C)c1nc(Nc2ccc(Cl)cc2)nc(OCC#N)n1,-,?,-,-,-,-
COc1cc([N+](=O)[O-])ccc1N1C(=O)C2C3C=CC(C4CC34)C2C1=O (stereo not drawn),-,-,.,-,45µM,-
Cc1ccccc1NC(=O)CSc1nc2c(oc3ccccc32)c(=O)n1-c1ccccc1F,.,.,.,.,-,.
Cc1ccc(CCN2CC(C(=O)NCCC(C)C)CC2=O)cc1 (stereo not drawn),-[0.00184 µM],-,-,-,-,-
Cc1cc2c(s1)c1cnn(Cc3ccccc3)c(=O)c1n2C,.,.,.,-,.,-
CCOC(=O)c1c(C)[nH]c(C)c1C(=O)COC(=O)/C=C/c1ccc(Cl)cc1,?,9.3µM,-,-,-,-
CCc1nnc2c3cnn(-c4ccccc4)c3ncn12,-,-[5.75 µM],-,67.1,-,27.7
Cc1ccc(NC(=O)/C=C2\NC(=O)CS2)cc1,-,-,-,62,-,45
O=C(Nc1ccncc1)c1cncc(Br)c1,-,.,-,-,-,-
CCN(CC)c1ccc(S(=O)(=O)N2CCOCC2)cc1NC(=O)Cn1nc(C)c([N+](=O)[O-])c1C,?,12µM,.,.,-,.
O=C(/C=C1\SC(=O)N(CC(=O)Nc2ccc(F)cc2)C1=O)Nc1ccc(Cl)cc1,-,-,-,86,-,32
O[C@H](COc1ccccc1)CN1CCCCC1,.,.,-,.,.,.
CCOc1ncccc1C(=O)Nc1cccc(S(=O)(=O)N2CCCCC2)c1,?,7.38µM,.,.,-,.
COc1cccc(CNCCO)c1OCc1ccc(Cl)cc1,-,?,.,-,-,-
N#Cc1c2c(c(N3CCN(c4ccccn4)CC3)n3c1nc1ccccc13)CCC2,.,0.13µM,-,-,40µM,-
O=S(=O)(c1ccccc1)c1nc(-c2ccccc2)oc1N1CCOCC1,-,-,-,-,-,-
CCOC(=O)c1c(-c2ccccc2)oc2ccc(N(C(C)=O)S(=O)(=O)c3ccc(CC)cc3)cc12,.,.,.,.,-,.
CCN1C(=O)[C@@H]2[C@@H](c3ccc(-c4ccc(F)cc4)c(OC)c3)N3CCCC[C@@]3(C(=O)OC)[C@@H]2C1=O,10µM,7.4µM,.,.,28µM,.
Cc1ccc(-n2nc(CO)c(C(=O)NCCC(C)C)n2)cc1C,.,.,.,.,-,.
CC(=O)c1ccc(NC(=S)NCCc2cccc(Cl)c2)cc1,?,-,-,77.7,.,27.0
COc1ccc(OC)c(Cc2nnc(CCC(=O)N3CCCCC3c3nccs3)o2)c1 (stereo not drawn),-,-,-,87,?,43
Cc1nn(-c2ccccc2)c(N2CCCC2)c1/C=N/NC(=O)C1CC1,10.4µM,11.7µM,-,-,-,-
O=C(CSCc1c(F)cccc1Cl)NCCSCc1ccco1,-,-,-,-,.,-

# Assay outcomes from PubChem BioAssay.
